# Screening results: PubChem BioAssay, National Center for Advancing Translational Sciences (NCATS)
# IL1B secr inh – inhibitors of inflammasome signaling (IL-1 beta secretion). 360,000 compounds, 4.7% hits. THP-1 LPS/ATP IL-1B secretion, AlphaLISA, 16 h; hits give low values. activity change, % at 57.5 µM; in the data active = activity change below about -50%; inconclusive = mostly about -30% to -49%
#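 Secreted IL-1B measured by AlphaLISA bead assay after 16 h compound exposure of THP-1 cells; compounds (final up to 57.5 uM) added 1 h before LPS (250 ng/mL) and ATP (1.25 mM) stimulation; lower signal means less secretion.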
# DT40 TDP1 CPT – DT40-hTDP1 cell growth loss with CPT. chicken DT40 Tdp1-/-;hTDP1 cells + 20 nM CPT, ATP luminescence, 48 h. Potency, µM (top dose mostly 46.2 µM), actives largely listed as inhibitors. 420,000 compounds, 12% hits. AID 686979; also: nearly all actives have a fitted effect of over 55% in size
#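 Chicken DT40 Tdp1-/- cells stably complemented with human TDP1 were seeded at 400 cells/well in medium containing 20 nM camptothecin, exposed to pin-transferred compounds, and grown at 37 °C for at least 48 hr. Viability was read as ATP luminescence.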
# HT1080 IDH1KD tx – kills HT-1080 cells with IDH1 knockdown | 360,000 compounds, 2% hits | HT-1080 IDH1 knockdown viability, ATP luminescence, 48 h | Potency, µM (top dose mostly 46.1 µM), actives largely listed as cytotoxic
#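 CellTiter-Glo luminescence after 48 h compound exposure at 37 degrees C of IDH1-knockdown HT-1080 cells in 5% FBS RPMI. %Activity scaled between DMSO wells and cell-free media wells, with curves fitted and assigned curve classes.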
# TDP1 cell noCPT – qHTS for Inhibitors of human tyrosyl-DNA phosphodiesterase 1 (TDP1): qHTS in cells in absence of CPT. AID 686978, 2013. Potency, µM (top dose mostly 46.2 µM), usual class: inhibitors. 420,000 compounds, 15% hits. DT40 Tdp1-/- hTDP1 cells, no CPT, ATP luminescence, 48 h; also: nearly all actives have a fitted effect of over 55% in size
#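 Cells were dispensed at 400 per well, compounds added by pin tool, plates incubated ≥48 hr at 37 °C, then CellTiter-Glo added for 30 min at room temperature before luminescence reading. Line: DT40 Tdp1-/- complemented with hTDP1; camptothecin omitted.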
# HT1080-NT tox – kills 2HG-producing HT-1080-NT fibrosarcoma cells. HT-1080-NT fibrosarcoma viability, CellTiter-Glo ATP luminescence, 48 h. Potency, µM (highest dose often 46.1 µM), hits mostly cytotoxic. 360,000 compounds, 1.6% hits. AID 686970;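 also: NT is the 2HG producing partner of a matched IDH1 knockdown line; nearly all actives have a fitted effect of over 55% in size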
#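 Fibrosarcoma NT cells, 750 per well in 5% FBS RPMI, were exposed to compound for 48 hours. Viability: CellTiter-Glo luminescence.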
# A number is an active result; – = inactive; ? = inconclusive; · = not tested or not shown; [ ] = dose if it differs, or a comment. Sampled rows, rich in hits. Any-hit rate of the full collection: about 19%. Unless noted, calls follow the shape of the dose curve; as a rule, active = well fitted curve in the direction sought with a large enough effect; inconclusive = small, poorly fitted or top-dose-only effect, or another doubt; inactive = no such curve, though single readings can be large; an effect the other way counts as inactive or inconclusive.
SMILES,IL1B secr inh,DT40 TDP1 CPT,HT1080 IDH1KD tx,TDP1 cell noCPT,HT1080-NT tox
CCN1c2ccccc2N(C)C1(C)c1ccccc1 (stereo not drawn),–,3.7µM,?,3.7µM,?
O=C(COC(=O)/C=C/c1ccc(S(=O)(=O)N2CCOCC2)cc1)NCc1ccc(Cl)cc1,–,?,–,26µM,–
O=C1OCCN1C(=O)[C@H]1[C@H](c2ccc(F)cc2)C(c2ccc(F)cc2)=NN1c1ccc(Br)cc1,-61.2,?,–,?,–
COc1ccc(C=NN=C2c3ccccc3-c3ccccc32)cc1OC,–,?,–,23.1µM,–
CN(C)S(=O)(=O)c1ccc(NC(=O)N2CCN(c3cccc(C(F)(F)F)c3)CC2)cc1,–,3.7µM,?,2.6µM,?
COc1ccc(C(=O)N[C@H](C(=O)OCn2nnc3ccccc3c2=O)C(C)C)cc1,–,?,–,?,–
COC(=O)CCSc1cc(NCCOC(C)=O)c([N+](=O)[O-])c2nonc12,-97,11µM,?,18µM,21µM
CCOc1ccc(Cl)cc1-c1cc(C(=O)NCc2cc(C(F)(F)F)cc(C(F)(F)F)c2)[nH]n1,–,23.1µM,?,?,?
CCOc1ccc(-c2cc(C(=O)N3CCN(C)CC3)c3ccccc3n2)cc1,–,?,–,?,–
Cn1c(=O)c(C(=O)NNC(=O)c2cccc(Cl)c2)c(O)c2ccccc21,?,18.4µM,9.2µM,13µM,6.51µM
COc1ccc(N2CCN(C(=O)c3cc4c(s3)-c3ccccc3OC4)CC2)cc1,–,–,–,–,–
CCCCN(CCCC)CCNC(=O)c1cn(CC)c2ccc(S(=O)(=O)N(C)C3CCCCC3)cc2c1=O,–,4.61µM,–,6.51µM,–
COc1ccc(/C=C/C(=O)c2ccc(Cl)s2)cc1O,–,?,–,18µM,–
OCCC1CN(Cc2cccn2-c2ncccn2)CCN1CCc1ccccc1 (stereo not drawn),–,–,–,–,–
CCOC(=O)c1ccc(S(=O)(=O)N2CCN(C(=O)c3cc(=O)c4ccccc4o3)CC2)cc1,-116,–,–,–,–
CCCC[C@@H]1CNC(=S)N1CCC12CC3CC(CC(C3)C1)C2,–,?,–,18µM,–
O=C(CC1C[C@H](C(=O)N2CCOCC2)[C@@]2(CCC3CCCC3)c3[nH]c4ccccc4c3CCN2C1=O)NCC12CC3CC(CC(C3)C1)C2 (stereo partly drawn),?,16µM,–,16µM,–
CCOc1cccc2sc(N3CCN(C(=O)c4ccc5c(c4)CCCC5)CC3)nc12,·,18.4µM,·,13µM,·
CN(C)C(=O)CNc1ccn2nc(-c3cccc(OCCN4CCOCC4)c3)cc2n1,–,–,–,–,–
Cc1c(C(=O)OCc2ccccc2)[nH]c2c1C(=O)CC(c1ccco1)C2 (stereo not drawn),–,0.82µM,1.3µM,0.92µM,?
CCn1cc(/C=C(\NC(=O)c2ccccc2)C(=O)NCCCn2ccnc2)c2ccccc21,–,–,–,–,–
O=C(NC12CC3CC(CC(C3)C1)C2)N1CCN(c2nc(-c3ccccc3)cs2)CC1,?,?,–,18µM,–
Cc1cccc(NC(=O)CSc2nc(C3CC3)nc3ccccc23)c1,–,?,–,?,–
O=[N+]([O-])c1cc(F)c2cccnc2c1O,–,9.2µM,?,7.31µM,–
Cc1cc(C)c(NC(=O)C2C(=O)Nc3ccccc3C(=O)N2C(C)(C)C)c(C)c1 (stereo not drawn),–,–,–,–,–
SMILES,IL1B secr inh,DT40 TDP1 CPT,HT1080 IDH1KD tx,TDP1 cell noCPT,HT1080-NT tox
CCC1(c2ccccc2)NC(=O)N(CC(=O)Nc2cc(S(=O)(=O)N3CCCCCC3)ccc2OC)C1=O (stereo not drawn),–,16µM,–,21µM,–
O=c1[nH]nc(-c2ccc(F)cc2)cc1Cc1ccc(F)cc1,–,?,–,–,–
CS(=O)(=O)N(CC(=O)O)c1ccc(C23CC4CC(CC(C4)C2)C3)cc1,–,–,–,–,–
O=S(=O)(c1ccccc1)N1CCC2(CCN(Cc3ccncc3)CC2)CC1,·,?,·,21µM,·
NCCCNc1ccc(Br)cn1,·,–,–,?,–
Cc1ccc(-c2noc(C3CCCN(C(=O)c4c(F)cccc4F)C3)n2)cc1 (stereo not drawn),–,?,–,20.6µM,–
Cc1[nH]c2ccccc2c1SCCN,–,?,–,?,–
COc1ccc(C(=O)c2c(N)sc3c2CCN(C(=O)OC(C)(C)C)C3)cc1,·,15µM,–,–,–
COc1ccc(C(=O)NCC(c2ccco2)N(C)C)cc1S(=O)(=O)NCc1ccc(Cl)cc1 (stereo not drawn),–,–,–,–,–
CCOc1ccc2nc(SCC3CC3(Cl)Cl)[nH]c2c1 (stereo not drawn),-62,?,?,18µM,?
CCN(CC)CCn1c2c(c(SCC(=O)Nc3nc4ccccc4s3)nc1=O)CCC2,-99.4,–,–,?,–
CCOc1ccc(CNC(=O)Cn2ccc3cc(S(=O)(=O)N4CCCCCC4)ccc32)cc1,?,16µM,–,26µM,–
CCc1ccc(OCC(=O)NCc2nc(-c3cccc(C)c3)no2)c(Br)c1,·,–,·,–,·
Cc1cc(C)c(OCCCCCn2ccnc2)c(C)c1,–,?,–,15µM,–
CC1CC(C)CN(C(=O)c2cc3ccccc3o2)C1 (stereo not drawn),–,–,–,?,–
Cc1ccc(NC(=O)Cc2c(Cl)cccc2Cl)cc1S(=O)(=O)N(C)C,–,?,?,16.4µM,–
CC1=C(C(=O)N2CCOCC2)CC(CC(=O)NC2CCCC2)C(=O)N1CCCN1CCCC1=O (stereo not drawn),–,–,–,–,–
Cc1ccc2c(=O)[nH]c(Nc3nc(C)cc(-c4ccccc4)n3)nc2c1,–,10µM,–,12µM,–
CCC1SC2=NC(C)=C(C(=O)OCCOC)C(c3ccc(C(=O)OC)cc3)N2C1=O (stereo not drawn),–,–,–,–,–
CC1=C([N+](=O)[O-])C(c2ccc3c(c2)OCO3)N(C)C(=O)N1C (stereo not drawn),–,8.2µM,–,21µM,–
COCc1ccc(CN2CCCC(C(=O)Nc3ccccc3-c3ccc(OC)cc3)C2)o1 (stereo not drawn),–,?,–,–,–
COc1ccc(N2C(=O)C(CN3CCCCC3)C2c2ccccc2)cc1 (stereo not drawn),–,?,–,13µM,–
CN(Cc1ccccc1)C(=O)c1nc2ccccn2c1CN1CCc2sccc2C1,-94,–,–,?,–
Cc1cccc(OCCCn2c(CCNC(=O)C3CCCCC3)nc3ccccc32)c1,·,13µM,·,12µM,·
CC(=O)N1CCN(Cc2nc3cc(NC(=O)Cn4nc(C)c5ccccc5c4=O)ccc3n2C)CC1,–,–,–,–,–
CC(=O)C[C@H](O)CC(=O)[C@@H]1OC(=O)CCCCCCCCc2ccccc21,–,?,–,–,–
COc1ccc(C2=NN(C(=S)Nc3ccccc3)C(c3ccccc3)C2)cc1 (stereo not drawn),–,?,–,18µM,–
CCOC(=O)c1c(C)oc2ccc(OCC(=O)C(C)(C)C)cc12,–,–,–,?,–
O=C(c1ccc([N+](=O)[O-])o1)N1CCN(c2nc3c(Cl)cccc3s2)CC1,-79.3,20.6µM,–,13µM,–
C[C@H](O)[C@@H]1C(=O)N2CCc3ccc(-c4ccccc4)cc3[C@@H]2C[C@@H]1N(C)C(=O)c1ccc(C#N)cc1,–,?,–,?,–
